Assay results as given in ChEMBL document CHEMBL4513216, “Probing the Open Global Health Chemical Diversity Library for Multistage-Active Starting Points for Next-Generation Antimalarials” (ACS Infect Dis, 2020).
Among all 68,000 compounds or so, about 2,700 (4%) showed an effect of 50% or more. The sample as a whole holds a higher share of strong results than the screen did.

System: Plasmodium berghei
Assay: Screen against P. berghei liver stage (PbLuc), transformed with Luciferase, at 2uM
Assay type: functional, HepG2
Settings: tested at 2 uM

Row | Compound | INHIBITION [%]
1 | COCCC(=O)N1CCC(NC(=O)c2cscc2C)CC1 | 16.72
2 | Cc1ccc(CNC(=O)CN2C=Nc3ccccc3S2(=O)=O)s1 | 3.86
3 | CCc1noc(C)c1C(=O)N1CCCN(Cc2cscn2)CC1 | -2.47
4 | Cc1nn(C)c(N(C)C)c1CNCc1ccc(Cn2cccn2)cc1 | 44.37
5 | CC1CCN(CC(O)CNc2ccc(Cl)cn2)CC1 (configuration not stated) | 58.9
6 | Cc1nc(CC(C)C)cc(C(=O)N2C[C@@H](N(C)C)[C@H](C(C)C)C2)n1 | 0.55
7 | COc1ccc(Cl)cc1S(=O)(=O)N(C)CC(=O)Nc1cccnc1 | -66.51
8 | O=C1OC2(CCNCC2)CN1CC(=O)N1CCCC1c1nccs1 (configuration not stated) | 3.62
9 | CC(C)C1CN(C(=O)c2ccsc2)CCS1 (configuration not stated) | -9.94
10 | Cc1nsc(N2CCN(C(=O)Nc3ccc4[nH]ccc4c3)CC2)n1 | 57.75
11 | CCc1ccc(CN2CCCn3c(nc(Cn4ccnc4)cc3=O)C2)o1 | 54.56
12 | CC(C)OCc1ncn2c1CN(CC1CC1)CCC2 | -13.31
13 | Cc1occc1C(=O)N1Cc2nccn2CC(CN2CCOCC2)C1 (configuration not stated) | 25.86
14 | CS(=O)(=O)N1CCOCC12CCN(Cc1ccc(F)cc1)CC2 | -12.74
15 | Cc1cc(C)c(CNC(=O)NCCCNc2ccccn2)c(=O)[nH]1 | 34.65
16 | CNC(=O)c1noc(CN2CC[C@](C)(O)[C@H](C)C2)n1 | -44.85
17 | CSCc1nc(CCNC(=O)C(N)c2c(C)n[nH]c2C)cs1 (configuration not stated) | -4.29
18 | Cc1cccc(C2(O)CCN(C(=O)c3ccccn3)CC2)c1C | 14.59
19 | Cc1cnc(CN2CCN(c3nc(C)cs3)C(C)C2)cn1 (configuration not stated) | 50.3

Row | Compound | INHIBITION [%]
20 | O=C(c1ccco1)N1Cc2cnn(CC3CC3)c2C(COCC2CC2)C1 (configuration not stated) | 14.09
21 | O=C(Nc1c(N2CCCC2)cccc1N1CCCC1)c1cnsn1 | 52.38
22 | CCCS(=O)(=O)c1ccc(N2CCN(Cc3ccccc3)CC2)nn1 | 27.54
23 | Cc1nnc2n1CCN(Cc1c(Cl)ccc3cccnc13)C2 | 5.28
24 | N#Cc1ccc(NCc2cccc(OCC3CCCO3)c2)nc1 (configuration not stated) | 42.35
25 | Fc1ccc(OCCCNC2=NCCN2)cc1 | 6.36
26 | CNC(=O)CS(=O)(=O)Cc1ccc(OC)c(F)c1 | 69.67
27 | CC(NC(=O)COc1cccc[n+]1[O-])C1CC1 (configuration not stated) | 25.69
28 | CC(=O)NC(Cc1c[nH]c2cc(F)ccc12)C(=O)Nc1nonc1C (configuration not stated) | 46.43
29 | CCc1cc(C(=O)N[C@H]2CN(CCS(C)(=O)=O)C[C@@H]2C2CC2)[nH]n1 | -90.7
30 | O=C(CCCC(=O)NCc1cccc(Br)c1)NCCN1CCCC1 | -32.11
31 | COC(=O)NCCC(=O)NC(C)Cc1ccccc1Br (configuration not stated) | 63.46
32 | OCCN(Cc1ccccc1)Cc1nc(-c2ccc3c(c2)OCO3)no1 | -48.83
33 | Oc1nc(-c2cnccn2)nc2c1CCN(Cc1ccccn1)C2 | 19.47
34 | CCC[C@H]1CN(S(=O)(=O)c2ccc(-c3c(C)noc3C)s2)C[C@@H]1N | 29.53
35 | O=C(N[C@H]1COC[C@@H]1N1CCCC1)c1c[nH]nc1C1CCCCC1 | 77.54
36 | Cc1noc(C)c1CNC(=O)N(C1CC1)C(C)c1ccco1 (configuration not stated) | 50.91
37 | COc1ccc(-c2nnc(CNCCn3cccn3)o2)cc1 | -16.99
